D1 PAM = Potentiators of Human D1 Dopamine Receptor: qHTS. HEK293 TREx D1 cells, calcium flux, dopamine EC20 potentiation. potentiation, % at 10 µM. hit rate 0.036% among 360,000. AID 504651, 2011; in the data active = potentiation above about 30%; also: 0% is about no effect
Target sequence (P21728 whole entry, looked up): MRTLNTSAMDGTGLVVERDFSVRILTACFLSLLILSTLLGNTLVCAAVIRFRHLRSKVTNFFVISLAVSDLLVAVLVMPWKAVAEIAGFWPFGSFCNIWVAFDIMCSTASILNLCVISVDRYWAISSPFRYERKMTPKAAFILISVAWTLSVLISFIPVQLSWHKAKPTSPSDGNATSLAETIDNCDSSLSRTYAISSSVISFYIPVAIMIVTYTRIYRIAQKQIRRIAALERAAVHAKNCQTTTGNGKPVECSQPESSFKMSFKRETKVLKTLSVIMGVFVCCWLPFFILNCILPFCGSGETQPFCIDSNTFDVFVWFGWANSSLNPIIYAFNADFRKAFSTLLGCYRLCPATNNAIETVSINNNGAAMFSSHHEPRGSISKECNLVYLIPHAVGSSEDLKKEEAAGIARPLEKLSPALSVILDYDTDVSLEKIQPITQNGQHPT
DRD3 antagonist = qHTS of D3 Dopamine Receptor Antagonist: qHTS; D(3) dopamine receptor (Homo sapiens), P35462; D3R cells, DiscoveRx beta-arrestin luminescence, antagonist mode; hits give low values; max response, negative = inhibition, %; hit rate 2.5% among 360,000; AID 652054, 2013; in the data active = max response below about -50%; inconclusive = no clear call, values can overlap the other calls; also: % is scaled to controls: 0 for no effect and ±100 for the full control effect
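Cells expressing the human receptor were seeded at 1500 cells/well, incubated overnight at 37 degrees C in 5% CO2, then exposed to library compounds with dopamine controls for 90 minutes at 37 degrees C before luminescent detection.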
D1 ag = Allosteric Agonists of the Human D1 Dopamine Receptor: qHTS; D(1A) dopamine receptor (Homo sapiens), P21728; HEK293 T-REx D1 cells, calcium flux, agonist mode; activation, % at 2 µM; hit rate 1% among 360,000; AID 504660, 2011; in the data active = activation above about 30%; also: 0% is about no effect
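Tetracycline-induced HEK293 TREx D1 cells, force-coupled to calcium signalling, were dye-loaded with a no-wash calcium kit. Compound was pin-added after a 10 s baseline. Fluorescence was read kinetically at 1 cycle/s for 180 s, with calcium rises flagged as agonism.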
D1 antagonist = Antagonist of Human D 1 Dopamine Receptor: qHTS. D(1A) dopamine receptor (Homo sapiens), P21728. HEK293 TREx D1 cells, calcium flux, dopamine EC80; hits give low values. activity change, negative = inhibition, % at 10 µM. hit rate 3.2% among 360,000. AID 504652, 2011; in the data active = activity change below about -30%; also: % is scaled to controls: 0 for no effect and ±100 for the full control effect
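Compound effects on dopamine-evoked calcium signalling were measured in tetracycline-induced HEK293 Trex D1 cells. Dopamine at EC80 followed a 180 s compound pre-read, and fluorescence was tracked kinetically for 180 s more.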
D3 ag = qHTS of D3 Dopamine Receptor Agonist: qHTS | D3R DiscoveRx beta-arrestin cells, luminescence, 90 min | max activation, % | hit rate 0.58% among 410,000 | AID 652048, 2013; in the data active = max activation above about 30%; also: 0% is about no effect
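Agonist-mode cell screen: cells plated at 1500/well and incubated overnight at 37 °C, then exposed to library compounds for 90 min at 37 °C. Detection reagent was added for 30–60 min at room temperature, and luminescence was read.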
* marks the source's active call; other numbers are inactive results; ? = inconclusive; · = no result given; ! = a repeat was not active. A selection: hits, their analogues and other compounds. The true share with any hit is near 6%.

SMILES | D1 PAM | DRD3 antagonist | D1 ag | D1 antagonist | D3 ag
CC(=O)n1cc(N(C(=O)CCl)c2ccc(Cl)cc2)c2ccccc21 | 2.1 | -57.9* | 22.2 | -0.9 | -9.3
N#Cc1cccc(C(=O)Nc2cccc(S(=O)(=O)N3CCCC3)c2)c1 | -5.8 | 14.8 | 8.1 | -10.5 | 0.9
COc1cccc(/C=N/NC(=O)c2[nH]c(C)c(C(=O)N/N=C/c3cccc(OC)c3O)c2C)c1O | -7.5 | 16.3 | -0.5 | -77.3* | -5.0
CC(C)/C=N/Nc1nc(-c2ccc(Br)cc2)cs1 | -2.1 | 11.0 | 0.2 | -45.6* | 1.9
O=C(Nc1ccccc1)c1ccccc1NC(=O)[C@H]1CCCC[C@H]1C(=O)O | 0.6 | 0.6 | 7.3 | 2.1 | -0.2
CN(Cc1ccccc1)C(=O)c1nc[nH]c1C(=O)N(C)Cc1ccccc1 | -5.2 | -22.7 | -3.9 | · | 4.1
Nc1nonc1-n1nnc(C(=O)N/N=C/c2ccoc2)c1CSc1ccccc1 | -11.6 | 1.8 | 3.8 | -21.7 | -0.6
COc1ncccc1C(=O)N1CCC(n2nccc2NC(=O)CC(C)C)CC1 | 2.6 | -52.1* | 3.3 | -0.6 | -10.7
Fc1ccc(C(NCCc2ccc(Cl)cc2)c2nnc(-c3ccccc3)o2)c(Cl)c1 (centres undefined) | 8.7 | · | 64.4* | -16.2 | -2.5
O=C(Nc1ccc(CN2CCOCC2)cc1)c1ccc(Cl)cc1 | 3.5 | -7.2 | 12.0 | 6.8 | -3.3
COc1ccc(C(=O)NCC(=O)N2CCC(Cc3ccccc3)CC2)cc1OC | -2.2 | 0.0 | 1.0 | -9.4 | 4.7
c1ccc2c(c1)Sc1ccccc1N2CCN1CCCC1 | · | · | · | · | -10.0
Cc1ccccc1-c1cnc(C(O)c2c(C)cccc2C)[nH]1 (centres undefined) | · | -52.3* | · | · | -14.8
O=C(N/N=C\c1cc2c(cc1Cl)OCO2)c1cccs1 | -0.3 | -0.6 | 0.4 | 10.3 | -3.8
O=C(CSc1c2c(nc3cc(Cl)ccc13)CCCC2)NCCN1CCOCC1 | -1.9 | -17.3 | 0.8 | -6.8 | -1.9
Brc1cccc(OCCn2ccnc2)c1 | 1.8 | -65.3* | 4.0 | 3.1 | -3.0
COc1ccc(CN2CCC(N(CCc3ccccc3)Cc3ccccc3)CC2)c(OC)c1 | -3.3 | -61.6* | 9.3 | -1.5 | -11.9
COc1cc(/C=N/n2nnnc2Nc2ccccc2)cc(OC)c1OC | -6.5 | 1.2 | -1.0 | -8.5 | 0.2
CCOCCCn1c(SCC(=O)Nc2cccc(OC)c2)nc2ccccc2c1=O | -3.5 | 13.1 | 1.5 | -46.2*! | -10.4
CCc1ccc(NC(=O)CSc2n[nH]c(C)c2[N+](=O)[O-])cc1 | -8.0 | ? | 14.8 | -48.1* | -6.9
O=C(CSc1nccn1Cc1ccccc1)NCc1ccco1 | -4.2 | · | 1.4 | 11.1 | -3.4
Cc1cc([N+](=O)[O-])ccc1NC(c1nnc(-c2ccccc2)o1)c1ccccc1F (centres undefined) | 0.3 | · | 6.1 | 0.8 | 2.3
O=C(CSc1ccc(Cl)cc1)N/N=C/c1ccc([N+](=O)[O-])o1 | -10.8 | -8.8 | 8.7 | -33.6* | -0.4
CCN(c1ccc(OC)cc1)S(=O)(=O)c1nnc(NC(=O)c2ccccc2Cl)s1 | -6.6 | 0.4 | 1.9 | -41.9*! | 5.3
COCc1c(C(=O)N2CCN(c3ccccc3C)CC2)oc2ccccc12 | · | 0.0 | · | · | -12.0
SMILES | D1 PAM | DRD3 antagonist | D1 ag | D1 antagonist | D3 ag
Cc1cccc(N2CCN(C(=O)c3cc4ccccc4oc3=O)CC2)c1C | -9.7 | 0.0 | 3.9 | -75.5* | 1.2
C/C(=N\NS(=O)(=O)c1ccc(C)c([N+](=O)[O-])c1)c1cc2ccccc2o1 | -2.7 | -70.3* | 0.1 | -5.7 | -7.7
CC(C)=CCC/C(C)=C/CC/C(C)=C/CCC(=O)OC/C=C(\C)CCC=C(C)C | · | · | · | · | 5.3
CC(C)(C=O)Cc1cc(C(C)(C)C)c(O)c(C(C)(C)C)c1 | 9.9 | 49.7 | 8.2 | 38.3 | 22.7
COc1ccc(OC)c(NC(=O)c2sc3nc(Cc4ccccc4)cc(C(F)(F)F)c3c2N)c1 | -7.5 | 26.3 | 3.3 | -0.1 | 10.5
CCOc1ccc2nc(N(CCN(C)C)C(=O)c3cc4ccccc4cc3OC)sc2c1 | -4.7 | ? | 4.8 | 1.5 | -5.5
Cc1ccc(-n2ncc3c(SCC(=O)NNC(=O)C(C)C)ncnc32)cc1 | -5.4 | 11.0 | 1.9 | -53.6* | 10.6
Cc1ccc(Cn2cc(CCC(=O)NCC(C)c3ccccc3)c3ccccc32)cc1 (centres undefined) | -5.4 | · | 23.2 | -6.2 | -14.5
Cc1ccc(C(=O)C2=C(O)C(=O)N(Cc3cccnc3)C2c2cccc(Oc3ccccc3)c2)o1 (centres undefined) | · | -69.3* | · | · | 1.8
CC(C)(C)c1cc(Cl)ccc1OCCOCCN1CCCC1 | -3.6 | -29.8 | 21.7 | -4.1 | -29.4
CCOc1ccc(-n2c(C)nc3cc(C(=O)NCCCN4CCOCC4)ccc32)cc1 | -3.3 | 2.0 | 1.0 | -51.9* | -5.2
Cc1ccc(C(=O)N2CCCC(CCC(=O)N3CCN(c4ccccn4)CC3)C2)cn1 (centres undefined) | 0.1 | 2.7 | 1.3 | -6.9 | 12.4
CC(=O)c1cccc(-c2ccnc3c2CC(C(=O)NCc2ccco2)O3)c1 (centres undefined) | · | -70.4* | · | · | -20.8
COc1cc(/C=C2\CC/C(=C\c3cc(OC)c(O)c(OC)c3)C2=O)cc(OC)c1O | 1.0 | -73.6* | 4.1 | -0.2 | -7.7
CCOc1cc(C(=O)Nc2ccccc2N2CCN(S(C)(=O)=O)CC2)cc(OCC)c1OCC | -4.3 | 23.3 | 1.5 | -63.8* | 0.7
COc1ccc(NC(=O)C2(C)CCN2CCOc2ccc(C)cc2)cc1OC (centres undefined) | · | 24.9 | · | · | 4.6
O=c1[nH]c2cc([N+](=O)[O-])cc(Cl)c2c2ccccc12 | · | 3.6 | · | · | 0.8
CCN(Cc1ccccc1)C(=O)c1[nH]c2ccc(OC)cc2c1C | -1.2 | 6.5 | 4.0 | -1.9 | 2.7
Cc1ccc(C(=O)CCC(=O)OCc2nnc(-c3ccccc3)o2)cc1 | -4.2 | -60.1* | 14.1 | -9.1 | 2.9
COC(=O)CCCCCCCCCCN1CCCCC1 | -0.1 | 2.4 | 10.5 | -0.5 | 3.2
CCCCN(C)CCCNC(=O)c1cn(CC)c2ccc(S(=O)(=O)N3CCOCC3)cc2c1=O | 2.9 | -12.9 | 4.3 | -32.3* | -2.3
Cc1cccc(N2CCN(C(=O)c3cnn(-c4ccc(F)cc4F)c3C3CCN(C(=O)OC(C)(C)C)CC3)CC2)c1C | -1.9 | · | 6.9 | 6.6 | -10.5
O=C(O)/C=C/c1cccc(OCc2ccccc2)c1 | 12.3 | ? | -0.7 | 5.8 | -13.1
CCOC(=O)N1CCC(NC(=O)c2cc(C)c3c(C)nn(-c4ccccc4)c3n2)CC1 | -0.1 | 3.3 | 0.8 | 21.3 | 45.6*
CSc1ccccc1C(=O)N1CCN(S(=O)(=O)c2sc(C(=O)O)c(C)c2C(=O)O)CC1 | -3.3 | 3.1 | 0.0 | 4.3 | 0.0

Assay outcomes from PubChem.
